Counter-ions that a name gives are not always drawn.
Legend:
Settings in all cases: 20 µM; incubation time: 27 h, anaerobic, 37 °C;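 for the amine columns active = adjusted P below 0.05 in both replicates with a change the same way and a mean fold change under 0.8 or over 1.25; inactive = the rest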
[1] = tested on: Clostridium sporogenes DSM 1664; experiment: growth (OD595) fold change vs plate DMSO controls (fold change (ratio)); higher = more growth
In short: (§1)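 Anaerobic 27 h, 37 °C mGAM 96-well cultures were shaken, then read for absorbance at 595 nm. Values were blank-subtracted and corrected for compound background using 20 µM compound solutions in water. A calibration factor of 5 converted them to OD. Growth is the fold change versus the median of plate DMSO controls. Fold changes above 1.5 were set to NA, and values are the mean of 2 biological replicates.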

Escherichia coli IAI1 [2] = experiment: as above
In short: as §1

[3] = tested on: Klebsiella aerogenes DSM 30053; experiment: as above
In short: as §1

[4] = tested on: Ruminococcus gnavus DSM 108212; experiment: as above
In short: as §1

[5] = tested on: Klebsiella aerogenes DSM 30053; experiment: fold change of Histamine concentration vs plate DMSO controls (fold change (ratio)); higher = more amine produced, active = hit call of the paper (significant change in both replicates, either direction)
In short: (§2)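 Amine values are fold changes relative to DMSO-only wells on the same plate. They derive from 27 h, 37 °C anaerobic mGAM cultures of four gut bacterial strains in 80 µL wells, dosed at 20 µM final, or 50 µM final for sweeteners. Extraction of the whole culture, LC–triple-quadrupole MS in dynamic MRM mode, external calibration curves and within-batch drift correction were used, with 2 biological replicates averaged.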

[6] = tested on: Clostridium sporogenes DSM 1664; experiment: fold change of Tryptamine concentration vs plate DMSO controls (fold change (ratio)); higher = more amine produced, active = hit call of the paper (significant change in both replicates, either direction)
In short: as §2

[7] = tested on: Ruminococcus gnavus DSM 108212; experiment: as above
In short: as §2

Escherichia coli IAI1 [8] = experiment: fold change of Putrescine concentration vs plate DMSO controls (fold change (ratio)); higher = more amine produced, active = hit call of the paper (significant change in both replicates, either direction)
In short: as §2

[9] = tested on: Klebsiella aerogenes DSM 30053; experiment: as above
In short: as §2

Escherichia coli IAI1 [10] = experiment: fold change of Cadaverine concentration vs plate DMSO controls (fold change (ratio)); higher = more amine produced, active = hit call of the paper (significant change in both replicates, either direction)
In short: as §2

[11] = tested on: Klebsiella aerogenes DSM 30053; experiment: as above
In short: as §2

[12] = tested on: Ruminococcus gnavus DSM 108212; experiment: fold change of 2-Phenylethylamine concentration vs plate DMSO controls (fold change (ratio)); higher = more amine produced, active = hit call of the paper (significant change in both replicates, either direction)
In short: as §2

Compound | growth [1] | growth (Escherichia coli IAI1 [2]) | growth [3] | growth [4] | fold change of Histamine concentration [5] | fold change of Tryptamine concentration [6] | fold change of Tryptamine concentration [7] | fold change of Putrescine concentration (Escherichia coli IAI1 [8]) | fold change of Putrescine concentration [9] | fold change of Cadaverine concentration (Escherichia coli IAI1 [10]) | fold change of Cadaverine concentration [11] | fold change of 2-Phenylethylamine concentration [12]
CS(=O)(=O)c1ccc(C(=O)C2C(=O)CCCC2=O)c([N+](=O)[O-])c1 | 1.1 | 1.02 | 1 | 1.02 | 1.02 (inactive) | 0.928 (inactive) | 1 (inactive) | 0.929 (inactive) | 0.946 (inactive) | 0.973 (inactive) | 1.08 (inactive) | 0.999 (inactive)
CC(=O)OC1CN2CCC1CC2 (configuration not stated) [Aceclidine hydrochloride] | 1.15 | 1.09 | 1.01 | 1.13 | 0.864 (inactive) | 1.02 (inactive) | 1.03 (inactive) | 1.02 (inactive) | 0.959 (inactive) | 0.951 (inactive) | 1.02 (inactive) | 1.01 (inactive)
CCC1(c2cccc(O)c2)CCCCN(C)C1 (configuration not stated) [Meptazinol hydrochloride] | 0.881 | 1.03 | 1.02 | 1.01 | 0.983 (inactive) | 1.06 (inactive) | 0.997 (inactive) | 1.03 (inactive) | 1 (inactive) | 1.01 (inactive) | 1.01 (inactive) | 0.997 (inactive)
CNC(=O)ON=C(C)SC | 1.01 | 0.969 | 1 | 0.984 | 1.04 (inactive) | 1.06 (inactive) | 1.06 (inactive) | 1 (inactive) | 0.967 (inactive) | 0.892 (inactive) | 1 (inactive) | 1.09 (inactive)
CCNc1nc(Cl)nc(NC(C)C)n1 | 1.02 | 1.02 | 1 | 1.06 | 1.03 (inactive) | 0.98 (inactive) | 1.06 (inactive) | 0.961 (inactive) | 0.971 (inactive) | 0.849 (inactive) | 1 (inactive) | 1.1 (inactive)
CC(=NC#N)N(C)Cc1ccc(Cl)nc1 | 0.969 | 0.971 | 0.989 | 1.13 | 1.02 (inactive) | 0.985 (inactive) | 1.02 (inactive) | 1.02 (inactive) | 0.979 (inactive) | 1.01 (inactive) | 0.992 (inactive) | 1.05 (inactive)
C[N+]12CCC(CC1)C(OC(=O)C(O)(c1ccccc1)c1ccccc1)C2 (configuration not stated) [Clidinium bromide] | 1.02 | 1.04 | 1.07 | 1 | 0.975 (inactive) | 0.952 (inactive) | 1.03 (inactive) | 0.957 (inactive) | 0.981 (inactive) | 1 (inactive) | 1 (inactive) | 1.02 (inactive)
C=C1CC[C@@]2(O)[C@H]3Cc4ccc(O)c5c4[C@@]2(CCN3CC2CC2)[C@H]1O5 [Nalmefene hydrochloride] | 1.08 | 0.981 | 1.02 | 1.07 | 1.02 (inactive) | 0.942 (inactive) | 0.59 (inactive) | 0.99 (inactive) | 1.02 (inactive) | 1.03 (inactive) | 1.01 (inactive) | 0.578 (inactive)
C[C@]12CC[C@H]3[C@@H](CCC4=CC(=O)CC[C@@H]43)[C@@H]1CC[C@@H]2O [Nandrolone] | 1.11 | 1.06 | 1.02 | 1.01 | 0.993 (inactive) | 1.01 (inactive) | 1.02 (inactive) | 1.04 (inactive) | 1 (inactive) | 1 (inactive) | 0.999 (inactive) | 1.03 (inactive)
C[C@H](N)[C@H](O)c1ccc(O)c(O)c1 [Levonordefrin] | 1.11 | 0.971 | 1 | 0.976 | 0.953 (inactive) | 1.04 (inactive) | 1.07 (inactive) | 0.904 (inactive) | 0.981 (inactive) | 0.962 (inactive) | 1.01 (inactive) | 1.14 (inactive)
C=CC(N)=O [Acrylamide] | 0.971 | 0.969 | 0.977 | 0.973 | 0.995 (inactive) | 1.03 (inactive) | 0.999 (inactive) | 0.967 (inactive) | 0.987 (inactive) | 1.04 (inactive) | 0.972 (inactive) | 1.03 (inactive)
Fc1ccc(Oc2ccnc3cc(Cl)cc(Cl)c23)cc1 | 1.06 | 1.01 | 1.02 | 1.04 | 1.02 (inactive) | 1.01 (inactive) | 0.957 (inactive) | 1.05 (inactive) | 1.02 (inactive) | 0.961 (inactive) | 1 (inactive) | 0.915 (inactive)
Nc1nc(N)nc(N)n1 [Melamine] | 0.88 | 0.99 | 0.966 | 1.11 | 0.958 (inactive) | 1.05 (inactive) | 1.01 (inactive) | 0.988 (inactive) | 0.956 (inactive) | 0.95 (inactive) | 1.01 (inactive) | 1.05 (inactive)
CC(C)=CC1C(C(=O)OCc2cccc(Oc3ccccc3)c2)C1(C)C (configuration not stated) [Phenothrin] | 0.963 | 1.02 | 1.05 | 1.06 | 0.924 (inactive) | 1.02 (inactive) | 1.05 (inactive) | 1.07 (inactive) | 1.02 (inactive) | 1.03 (inactive) | 1.01 (inactive) | 1.06 (inactive)
CCCCCC[C@H]1C(=O)O[C@H](C)[C@H](NC(=O)c2cccc(NC=O)c2O)C(=O)O[C@@H](C)[C@@H]1OC(=O)CC(C)C [Antimycin A] | 1.09 | 1.03 | 1.02 | 1.15 | 0.994 (inactive) | 0.974 (inactive) | 1.04 (inactive) | 0.99 (inactive) | 0.98 (inactive) | 1.03 (inactive) | 1.01 (inactive) | 0.975 (inactive)
CC1(C)[C@H](C(=O)O[C@H](C#N)c2cccc(Oc3ccccc3)c2)[C@@H]1C=C(Br)Br | 1.12 | 0.981 | 0.998 | 1.02 | 1.02 (inactive) | 0.958 (inactive) | 0.967 (inactive) | 0.983 (inactive) | 1.01 (inactive) | 0.989 (inactive) | 1 (inactive) | 0.915 (inactive)
NC(=O)C[S+]([O-])C(c1ccccc1)c1ccccc1 (configuration not stated) [Modafinil] | 0.82 | 0.705 | 0.712 | 0.795 | 0.949 (inactive) | 1.1 (inactive) | 1.03 (inactive) | 1.01 (inactive) | 0.987 (inactive) | 0.99 (inactive) | 1 (inactive) | 1.06 (inactive)
COCC(C)N(C(=O)CCl)c1c(C)csc1C (configuration not stated) | 1.06 | 1.02 | 1.03 | 0.986 | 0.989 (inactive) | 1.02 (inactive) | 0.991 (inactive) | 1.01 (inactive) | 1.01 (inactive) | 0.953 (inactive) | 1.04 (inactive) | 0.941 (inactive)
C#CCN1C(=O)COc2cc(F)c(N3C(=O)C4=C(CCCC4)C3=O)cc21 | 0.947 | 0.989 | 1 | 0.933 | 1.02 (inactive) | 1.14 (inactive) | 0.98 (inactive) | 1.01 (inactive) | 1.01 (inactive) | 1.04 (inactive) | 0.988 (inactive) | 0.969 (inactive)
CC(NC(C)(C)C)C(=O)c1cccc(Cl)c1 (configuration not stated) [Bupropion hydrochloride] | 0.957 | 1.01 | 0.949 | 1.02 | 1.08 (inactive) | 0.987 (inactive) | 1.08 (inactive) | 1.02 (inactive) | 0.995 (inactive) | 1 (inactive) | 0.97 (inactive) | 1.12 (inactive)
C[C@]12Cc3c[nH]nc3C[C@@H]1CC[C@@H]1[C@@H]2CC[C@@]2(C)[C@H]1CC[C@]2(C)O [Stanozolol] | 1.18 | 0.985 | 1.1 | 1.05 | 0.911 (inactive) | 0.973 (inactive) | 0.976 (inactive) | 0.981 (inactive) | 0.99 (inactive) | 0.959 (inactive) | 1.02 (inactive) | 1 (inactive)
COc1ccccc1N [o-Anisidine] | 1.07 | 1.04 | 0.996 | 1.01 | 1.03 (inactive) | 1.08 (inactive) | 1 (inactive) | 1 (inactive) | 0.983 (inactive) | 0.947 (inactive) | 0.997 (inactive) | 1.01 (inactive)
CCC(C)(C)C(=O)OC1=C(c2ccc(Cl)cc2Cl)C(=O)OC12CCCCC2 | 1.09 | 1.08 | 1.01 | 1.05 | 0.967 (inactive) | 1.05 (inactive) | 1.03 (inactive) | 1.02 (inactive) | 0.996 (inactive) | 0.997 (inactive) | 1.03 (inactive) | 1.05 (inactive)
CN1C(=O)COc2c(C(=O)NC3CN4CCC3CC4)cc(Cl)cc21 (configuration not stated) [Azasetron hydrochloride] | 0.734 | 0.55 | 0.585 | 0.0388 | 1.03 (inactive) | 0.992 (inactive) | 1.02 (inactive) | 0.507 (inactive) | 0.996 (inactive) | 0.512 (inactive) | 0.982 (inactive) | 0.986 (inactive)
C[C@]12CCC(=O)C=C1CC[C@@H]1[C@@H]2C(=O)C[C@]2(C)C(=O)CC[C@@H]12 [Adrenosterone] | 1.1 | 1.04 | 1.01 | 1 | 0.94 (inactive) | 1.02 (inactive) | 1.07 (inactive) | 1.09 (inactive) | 0.998 (inactive) | 1.01 (inactive) | 1.02 (inactive) | 1.07 (inactive)
Cc1ccccc1[N+](=O)[O-] [2-Nitrotoluene] | 0.884 | 0.993 | 0.968 | 0.984 | 0.994 (inactive) | 0.993 (inactive) | 0.981 (inactive) | 0.996 (inactive) | 1.01 (inactive) | 1.01 (inactive) | 0.993 (inactive) | 0.978 (inactive)

From the supplement of paper PMC12494721
